# Compounds with a hit are over-represented: about 2.6% of the library has one in this group of screens.
# hERG WT inh: inhibitors of human wildtype KCNH2 potassium channel. Q12809. U2OS, BacMam KCNH2, thallium flux FluxOr; stronger effect = lower value. activity change, % at 1.84 µM. 340,000 compounds, 0.37% hits;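 active means maximum activity change below -70%; inconclusive means maximum activity change between -70% and -50%; inactive means maximum activity change above -50%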; further: on the % scale 0 is the no-effect control and ±100 the full control effect
# Target sequence (Q12809 whole entry, looked up): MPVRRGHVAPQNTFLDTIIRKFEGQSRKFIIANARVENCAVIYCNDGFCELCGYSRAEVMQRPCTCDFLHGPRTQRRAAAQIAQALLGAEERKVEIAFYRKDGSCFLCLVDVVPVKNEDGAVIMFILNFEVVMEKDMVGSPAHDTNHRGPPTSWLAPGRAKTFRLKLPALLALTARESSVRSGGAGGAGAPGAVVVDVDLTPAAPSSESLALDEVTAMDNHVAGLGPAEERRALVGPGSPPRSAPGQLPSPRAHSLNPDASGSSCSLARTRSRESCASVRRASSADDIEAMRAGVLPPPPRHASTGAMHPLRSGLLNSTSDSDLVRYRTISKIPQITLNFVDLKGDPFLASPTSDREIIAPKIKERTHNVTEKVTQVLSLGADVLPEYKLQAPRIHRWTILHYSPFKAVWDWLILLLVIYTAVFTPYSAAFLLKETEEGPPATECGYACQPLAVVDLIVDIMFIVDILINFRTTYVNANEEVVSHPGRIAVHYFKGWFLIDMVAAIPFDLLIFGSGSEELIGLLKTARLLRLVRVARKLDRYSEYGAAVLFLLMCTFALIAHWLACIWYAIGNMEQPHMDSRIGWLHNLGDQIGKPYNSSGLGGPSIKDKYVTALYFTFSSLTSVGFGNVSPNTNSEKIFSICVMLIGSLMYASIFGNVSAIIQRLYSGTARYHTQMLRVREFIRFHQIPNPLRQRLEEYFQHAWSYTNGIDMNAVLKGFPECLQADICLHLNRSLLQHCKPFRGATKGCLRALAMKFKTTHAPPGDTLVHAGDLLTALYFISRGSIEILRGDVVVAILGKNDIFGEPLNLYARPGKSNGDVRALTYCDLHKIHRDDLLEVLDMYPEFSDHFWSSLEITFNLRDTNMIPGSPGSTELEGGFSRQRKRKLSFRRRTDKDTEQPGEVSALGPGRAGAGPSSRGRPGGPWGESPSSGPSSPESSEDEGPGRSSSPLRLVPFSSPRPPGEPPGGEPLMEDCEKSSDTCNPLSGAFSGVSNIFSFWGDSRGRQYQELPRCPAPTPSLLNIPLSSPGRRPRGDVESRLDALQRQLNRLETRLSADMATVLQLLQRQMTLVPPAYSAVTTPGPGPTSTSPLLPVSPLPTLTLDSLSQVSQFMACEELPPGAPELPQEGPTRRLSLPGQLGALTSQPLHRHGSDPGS
#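 U2OS cells were transduced with wild-type KCNH2 virus (2.03 x 10^8 / mL) for 4 h at room temperature, then cultured overnight at 37 C. Thallium flux was read with FluxOr dye. Rate constants were normalized to DMSO controls.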
# ClpP mod: qHTS Assay for Activators of ClpP. ATP-dependent Clp protease proteolytic subunit (Bacillus subtilis (strain 168)), P80244. purified B. subtilis ClpP, FRET peptide cleavage, 20 min. Potency, µM (titrated, usually from 57.5 µM), inactives show at the top dose activity change, negative = active. 340,000 compounds, 1.9% hits. AID 651965, 2013; active means well fitted falling curve with a large enough effect; inconclusive means small, poorly fitted or top-dose-only effect; inactive means no such curve, though single readings can be large or run the other way; further: potency means the concentration at half of the fitted maximal effect; the source files actives as falling curves though it sought activators and does not explain the sign; nearly all actives have a fitted effect of over 65% in size
#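 ClpP 10 microg/mL final, pH 8 Tris/KCl buffer with BSA, glycerol, Tween-20; compound pinned in; FRET-FV substrate; RT 20 min; Ex320/Em430; ΔFRET vs ADEP 5.8 microM, DMSO, no enzyme.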
# TRPV1 agonist: agonists of human vanilloid receptor 1 (TRPV1) | activation, % at 8.33 µM | Q8NER1 | 320,000 compounds, 0.19% hits | AID 540275 | TRPV1-expressing cells, Fluo-8 calcium influx, agonist mode; in the data active means activation above about 80%; inconclusive means between about 30% and that limit; further: 0% is about no effect
#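 Cells expressing TRPV1 were dye-loaded with Fluo-8 and read kinetically: 10 s baseline, 3 min after compound (agonist portion), then 2 min after EC20 capsaicin (allosteric enhancer portion). Calcium-bound dye fluorescence at 480/520 nm.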
# KCNH2 3.1 block: inhibitors of human KCNH2 3.1 potassium channel isoform; U2OS KCNH2 3.1, thallium flux FluxOr; stronger effect = lower value; activity change, % (tested at about 1.8 µM); 340,000 compounds, 0.95% hits; AID 720553;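 active means maximum activity change below -70%; inconclusive means maximum activity change from -70% to -50%; inactive means maximum activity change above -50%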;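 further: thallium influx rate constant from kinetic fluorescence after stimulation buffer; on the % scale 0 is the no-effect control and ±100 the full control effect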
#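 Thallium flux via FluxOr fluorescence (Red40 quencher, 45 min loading) in U2OS cells virally expressing the KCNH2 3.1 isoform (1.77 x 10^8 /mL virus, overnight at 37 C). Rate constants from 2-min kinetic reads post-stimulation, normalised to positive and negative controls.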
# p53 reactivation: restores transcriptional activity of mutant p53 | H1299 p53-A138V BP100-luciferase reporter, luminescence, 24 h | 320,000 compounds, 0.063% hits | AID 504706 | Potency, µM (highest dose often 92.2 µM), inactives show top-dose activity change, positive = activation, hits mostly activators; active means well fitted activation curve with a large enough effect; inconclusive means small, poorly fitted or top-dose-only effect; inactive means no such curve, though single readings can be large or run the other way; further: potency means the concentration at half of the fitted maximal effect; % of control where 0% means no effect; nearly all actives have a fitted effect of over 45% in size
#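 p53-null H1299 cells stably carrying temperature-sensitive p53-A138V and a BP100-luciferase reporter were pinned with compounds (4-point, 1:5 series) and held 24 hrs at 37 deg C. Luminescence was read 10 min after detection reagent.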
# TRPV1 potentiator: human TRPV1 potentiation | TRPV1-expressing cells, Fluo-8 calcium influx, capsaicin EC20 potentiation | 320,000 compounds, 0.02% hits | AID 540277 | potentiation, % at 8.33 µM; in the data active means potentiation above about 80%; inconclusive means between about 30% and that limit; further: 0% is about no effect
#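 Fluo-8 calcium influx in TRPV1-expressing cells, kinetic read (ex 480/em 520 nm). Compound added and read 3 min for agonist activity, followed by capsaicin at EC20 final and 2 min further read for enhancement.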
# An asterisk follows results filed as active; i = inactive; ? = inconclusive; / = no result given.
SMILES,hERG WT inh,ClpP mod,TRPV1 agonist,KCNH2 3.1 block,p53 reactivation,TRPV1 potentiator
CCOC(=O)c1c(-c2ccccc2)oc2ccc(OCc3cccc(Br)c3)cc12,/,4%,/,/,/,/
O=c1c2c3c(sc2ncn1/N=C/c1ccncc1)CCCC3,-25,-2%,12,-1,11%,-8
COc1cc(C2c3c(oc4ccccc4c3=O)C(=O)N2Cc2ccc(C)cc2)ccc1O (stereo not drawn),/,0%,/,/,/,/
CCc1ccccc1NC(=O)N1CCN(Cc2nc3ccc(C)cc3o2)CC1,/,1%,/,/,/,/
CC1(C)CC(=O)c2cc(OCC(=O)O)ccc2O1,-2,25µM*,5,-11,9%,-7
C=CCn1c(-c2ccoc2)n[nH]c1=S,-11,32µM*,2,5,-2%,-1
CCOc1ccc2c(c1)N(C(=O)CN1C(=O)CCC1=O)C(C)(C)C=C2C,3,32µM*,2,0,7%,-5
Cc1cc(C)c2c(C)c(C(=O)NCc3ccncc3)oc2c1,-5,?,?,8,-17%,12
Cc1ccc(SC[C@H](c2ccccc2)N2CCN(CCc3ccccc3)CCC2=O)cc1,-142*,2%,-2,-114*,?,-12
O=C1c2cccnc2C(Nc2ccc(Br)cc2)N1Cc1cccs1 (stereo not drawn),29,-1%,84*,3,-7%,-27
COC(=O)c1ccccc1-c1ccc(/C=N/NC(=O)c2cc3ccccc3o2)o1,11,?,5,-5,-7%,22
COc1ccc(-n2cnc3c(sc4nccc(N(C)C)c43)c2=O)cc1,-2,14µM*,3,-8,-10%,-2
c1ccc2c(c1)[nH]c1c(N3CCC4(CC3)OCCO4)ncnc12,-3,28µM*,?,5,-7%,-14
Cc1cccc(CN2C3=NCCCN3c3ccccc32)c1,29,1%,0,-30,-3%,-5
CCN(CC)S(=O)(=O)c1ccc2[nH]cc(C(=O)NCCCN3CCCCC3C)c(=O)c2c1 (stereo not drawn),-1,22µM*,1,16,2%,-8
O=C(NCCCN1CCCC1=O)C1CCN(S(=O)(=O)c2ccccc2)CC1,6,2%,2,-35,15%,3
Cc1cc(-n2c(C)cc(C(=O)CSc3nc(N)cc(=O)[nH]3)c2C)no1,-6,-2%,1,-7,-1%,-11
c1ccc(OCc2nc3c4c(ncn3n2)-c2ccccc2CC42CCCC2)cc1,-3,13µM*,0,2,-3%,-4
CN(C)c1ccc(/C=C/c2nc3ccccc3s2)cc1Cl,/,0%,/,/,/,/
COc1cccc(CNC(=O)c2nc(Cn3nc(C)c(Br)c3C)no2)c1,/,-3%,/,/,/,/
O=C1CCCc2c1ccc1ccccc21,2,-3%,/,-20,/,/
O=C(Cn1c(=O)n(Cc2nc(-c3ccccc3)no2)c(=O)c2cc3c(cc21)OCO3)Nc1ccccc1,/,18µM*,/,/,/,/
CSc1ccc(CNC(=O)C2(C)CCN2C(C)C)cc1 (stereo not drawn),/,0%,/,/,/,/
Cc1nc2n(n1)C(O)c1cc([N+](=O)[O-])ccc1S2 (stereo not drawn),/,/,0,/,9%,16
Cc1ccc(S(=O)(=O)N(C)Cc2ccc(C(=O)N/N=C/c3ccc(OC(F)F)cc3OC(F)F)cc2)cc1,-25,?,-4,-75*,-14%,10
SMILES,hERG WT inh,ClpP mod,TRPV1 agonist,KCNH2 3.1 block,p53 reactivation,TRPV1 potentiator
Cc1coc2c(C)c3oc(=O)c(CCC(=O)NCCCN4CCOCC4)c(C)c3cc12,0,4%,-2,11,11%,-7
O=C(NCc1cccc(F)c1)c1ccccc1NC(=O)c1nsc2ccccc12,/,28µM*,/,/,/,/
CCN(CC)CCCN(Cc1cc2ccc(C)c(C)c2[nH]c1=O)C(=O)NC1CCCCC1,-3,28µM*,0,-8,-7%,4
CCOc1ccc(CN(C)CC(=O)NCc2ccccc2)cc1,0,0%,8,-87*,-4%,-2
COc1ccc(CCNC(=O)CSCc2ccc([N+](=O)[O-])cc2)cc1,2,3%,26,6,-7%,-22
C=CCNc1nc(NC2CCN(C)CC2)c2cc(OC)c(OC)cc2n1,/,4%,/,/,/,/
O=C(C[n+]1csc2ccccc21)c1ccc(O)c(O)c1,/,-2%,/,/,/,/
CCOCCCNC(=O)C1CCN(c2nc3ccc(C)cc3[nH]2)CC1,/,-1%,/,/,/,/
CCOC(=O)Cc1cc(-c2ccc(F)cc2)nc2ccc3ccccc3c12,-5,22µM*,3,-22,1%,11
COc1ccc(-c2nc3cc(C)ccn3c2NCC2CCCO2)cc1OC (stereo not drawn),-14,-1%,/,4,/,/
O=C(/C=C/c1cccs1)c1ccc(NC(=O)c2ccccc2F)cc1,-4,0%,10,-9,?,18
CSc1ccc(CNc2cccc3ccccc23)cc1,-1,28µM*,5,4,11%,2
CCOc1ccc(NC(=O)CN2C(=O)CSC2=O)cc1,-18,/,0,-90*,5%,24
O=C(O)Cn1c(CC(=O)N2CCCC2)nc2ccccc21,-19,0%,1,-169*,0%,1
C=CCOC(=O)C(C#N)c1nc2ccccc2nc1N1CCN(Cc2ccccc2)CC1 (stereo not drawn),?,-4%,1,-87*,4%,-3
CN(C)Cc1ccccc1-c1cccc2nccn12,/,5%,/,/,/,/
CCN(CC)CC(=O)Nc1c2c(nc3ccccc13)N(C)CC2,5,-2%,0,12,7%,1
CCCc1c(C(=O)N/N=C/C=C/c2ccccc2)nnn1-c1nonc1N,13,-7%,/,-7,/,/
CCOc1ccc(NC(=O)Nc2cccn(Cc3ccccc3)c2=O)cc1,-5,28µM*,?,8,11%,0
O=C(O)C(=Cc1cccc([N+](=O)[O-])c1)c1ccc(Cl)cc1,-9,25µM*,/,1,/,/
OCC1(CCCc2ccccc2)CCN(C2CCSCC2)CC1,26,/,3,1,-3%,-13
Cc1ccccc1-n1nnnc1SCc1ncc(-c2ccccc2)o1,-3,32µM*,?,-1,-14%,-9

# Assay outcomes from PubChem BioAssay.
